{
  "source": "paper PMC7819943",
  "about": "“Rice protein-binding microarrays: a tool to detect cis-acting elements near promoter regions in rice”",
  "note": "Over roughly 68,000 sequences, “fluorescence intensity (a.u.)” has its median near 9,100; the highest 2% begin near 16,000. Shown is part of a subset that was picked to be rich in the highest values.",
  "data": [
    {"target": "OsWRKY34 (Oryza sativa, UniProt Q0JBA9 1-250)", "sequence (Q0JBA9 entry or part of it)": "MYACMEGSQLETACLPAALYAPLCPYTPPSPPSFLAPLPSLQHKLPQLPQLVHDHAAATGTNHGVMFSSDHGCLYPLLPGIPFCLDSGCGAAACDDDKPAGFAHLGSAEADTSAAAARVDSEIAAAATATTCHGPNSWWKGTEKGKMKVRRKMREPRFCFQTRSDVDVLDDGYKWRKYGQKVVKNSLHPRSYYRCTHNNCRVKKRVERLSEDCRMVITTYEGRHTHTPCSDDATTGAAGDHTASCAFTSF", "test": "protein-binding microarray (RPBM); PBS, 2% BSA, 51.3 ng/ul salmon testes DNA, 50 uM zinc acetate, 200 nM TF, 25 C, 1 h; high values mean tight binding", "conditions": "protein: recombinant; tags: N-terminal polyhistidine and DsRed monomer fusion (pET32a); label: CyDye5-dUTP incorporated in the synthesized complementary strand; 3' TTTTT single-stranded linker to array surface; dsDNA, one strand shown", "in_short": "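The binding signal is fluorescence intensity per feature, in arbitrary units, read on an Axon 4000B scanner. Polyhistidine- and DsRed-tagged transcription factors (N-terminal fusions) from E. coli BL21-CodonPlus were purified on Ni–NTA and applied at 200 nM for 1 h at 25 °C to a double-stranded, BSA-blocked custom Agilent array in buffer with 50 µM zinc acetate.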", "values": [
      {"sequence": "GCTGCTGCTGCCGCCCGGCCGCCACCCGTGACCCGCGCCACGGAGTCACCTAGTGCAG", "binding signal": "8860 fluorescence intensity (a.u.)"},
      {"sequence": "CAGCAGCGGCGGCGGCGGCGGCGGCGGGGTGGTGGAACCTCGGAGTCACCTAGTGCAG", "binding signal": "9080 fluorescence intensity (a.u.)"},
      {"sequence": "CATCATACAGTAACAGCACAAGCACACACTACACGCACTCCGGAGTCACCTAGTGCAG", "binding signal": "8640 fluorescence intensity (a.u.)"},
      {"sequence": "TTGACCTTTTTAAAACATTTTTGACCGTTCGTCTTATTCACGGAGTCACCTAGTGCAG", "binding signal": "10600 fluorescence intensity (a.u.)"},
      {"sequence": "GTCCAGGTTGGTTTTCATGGGTCGAGTGGCATCAGATGGGCGGAGTCACCTAGTGCAG", "binding signal": "10100 fluorescence intensity (a.u.)"},
      {"sequence": "GGGTGAAAATGTCTGGTTTTGTGGTTTAAGGGTGTAATTCCGGAGTCACCTAGTGCAG", "binding signal": "8700 fluorescence intensity (a.u.)"},
      {"sequence": "GCAGCATCACCCGCAGCCGCCGCCGCCGCCGCCATGGACTCGGAGTCACCTAGTGCAG", "binding signal": "10100 fluorescence intensity (a.u.)"},
      {"sequence": "GAACCTGTCTACATCGGCCGTGTCTCGTGCACTTGCTCTCCGGAGTCACCTAGTGCAG", "binding signal": "10700 fluorescence intensity (a.u.)"},
      {"sequence": "CACCGTTGATTTTTTAGCACATGTTTGACCGTTCGTCTTACGGAGTCACCTAGTGCAG", "binding signal": "12900 fluorescence intensity (a.u.)"},
      {"sequence": "CTTGGCTGTTCTTGGGTGGGTGAGGTGGGGCGGTCGGATCCGGAGTCACCTAGTGCAG", "binding signal": "17100 fluorescence intensity (a.u.)"},
      {"sequence": "TGACTTTTTATCATATGTTTGACCGTTCGTCTTATTCAAACGGAGTCACCTAGTGCAG", "binding signal": "10900 fluorescence intensity (a.u.)"},
      {"sequence": "GTTTTTTTTTTTCCTTTCACTTCCTTCCTGGGCTTTATTTCGGAGTCACCTAGTGCAG", "binding signal": "17300 fluorescence intensity (a.u.)"},
      {"sequence": "GGGTTTTGCTTTTGCTGTTGTCTTGGGCTTGGGCCTTTGCCGGAGTCACCTAGTGCAG", "binding signal": "8660 fluorescence intensity (a.u.)"},
      {"sequence": "ATCTAGCCTATCGCTCTTGTGTTCTCGGTGTGTACTTGGTCGGAGTCACCTAGTGCAG", "binding signal": "16600 fluorescence intensity (a.u.)"},
      {"sequence": "CTCTGTCCTATTGGAACATTTCTCTGAAGCAACACCATATCGGAGTCACCTAGTGCAG", "binding signal": "9340 fluorescence intensity (a.u.)"},
      {"sequence": "TGTCGTCCTTCAGGCCAACTTTGTCTTCCTTTGTTTCGACCGGAGTCACCTAGTGCAG", "binding signal": "16400 fluorescence intensity (a.u.)"},
      {"sequence": "ACCACGGCAAGCCCCTCGCCGAGTCTCTCATCATCGTCGACGGAGTCACCTAGTGCAG", "binding signal": "8830 fluorescence intensity (a.u.)"},
      {"sequence": "ATCCATCACATCACGAAACCACTTCATGTACTCTTAACATCGGAGTCACCTAGTGCAG", "binding signal": "8080 fluorescence intensity (a.u.)"},
      {"sequence": "CATGTCACTATACTATTATATCCTATTATATCCTATAATACGGAGTCACCTAGTGCAG", "binding signal": "8100 fluorescence intensity (a.u.)"},
      {"sequence": "CATCTTTGTGGTTGTGTGGGTGTGTGTGTATATATATACCCGGAGTCACCTAGTGCAG", "binding signal": "8180 fluorescence intensity (a.u.)"},
      {"sequence": "CGGTGGTGGTGGATGCTGGCGCTGGCGGTGGGCGCGAGCTCGGAGTCACCTAGTGCAG", "binding signal": "10100 fluorescence intensity (a.u.)"},
      {"sequence": "TGTTGTTGCCGGAATGTGTGTGTGTGCGTGTGTGTGTGTGCGGAGTCACCTAGTGCAG", "binding signal": "8720 fluorescence intensity (a.u.)"},
      {"sequence": "TGATGTTACTTTGATTTGGGGTTTGATTTGGGAATATGCACGGAGTCACCTAGTGCAG", "binding signal": "13500 fluorescence intensity (a.u.)"},
      {"sequence": "GGTTGGTGGTGGAGGTGGTCAAGGCGGTGGTTTTGGAGCCCGGAGTCACCTAGTGCAG", "binding signal": "16400 fluorescence intensity (a.u.)"},
      {"sequence": "CAAATTCTAGACTTTTTGGTGGGTTGCGTGCGAGGGGTGGCGGAGTCACCTAGTGCAG", "binding signal": "10500 fluorescence intensity (a.u.)"},
      {"sequence": "CAATGGCTTACGACGAGACGACTCACCTTTGAATTCCACGCGGAGTCACCTAGTGCAG", "binding signal": "9460 fluorescence intensity (a.u.)"},
      {"sequence": "TTTCGTGATTTTCCCCGGTTGGCCACTACTTTTGCGATTTCGGAGTCACCTAGTGCAG", "binding signal": "9570 fluorescence intensity (a.u.)"},
      {"sequence": "ATGTATTGGTGTTATGCCTTCTGTTTATTTTATTTGCTCCCGGAGTCACCTAGTGCAG", "binding signal": "8730 fluorescence intensity (a.u.)"},
      {"sequence": "GTCGGGTTCGGGTACTGTTGATGCTGATCGAGATGGTCCTCGGAGTCACCTAGTGCAG", "binding signal": "8650 fluorescence intensity (a.u.)"},
      {"sequence": "AAAGGTGAGTAGTGGTTTCTGGGTTGCGTCTCCCTTTTTCCGGAGTCACCTAGTGCAG", "binding signal": "12600 fluorescence intensity (a.u.)"},
      {"sequence": "TGTTGACTTTTTAAAACATGTTTGACCGTTCATATTATTCCGGAGTCACCTAGTGCAG", "binding signal": "15700 fluorescence intensity (a.u.)"},
      {"sequence": "GTATAGGGGAGAGGGTGGGCGGGTGATCACTGGGTGGGTGCGGAGTCACCTAGTGCAG", "binding signal": "12200 fluorescence intensity (a.u.)"},
      {"sequence": "TTGGTGCTGTTGGTGCGTGGGTGGTGGTATAATTTTCTTTCGGAGTCACCTAGTGCAG", "binding signal": "11900 fluorescence intensity (a.u.)"},
      {"sequence": "ATTTGACACCGTTAACCTTTTAGCACATGTTTGACCGTTCCGGAGTCACCTAGTGCAG", "binding signal": "11900 fluorescence intensity (a.u.)"},
      {"sequence": "CAACCTCACCTACTTCCACTTCCTCGACACCAACGGCGTCCGGAGTCACCTAGTGCAG", "binding signal": "9590 fluorescence intensity (a.u.)"},
      {"sequence": "CGAGACCGACTGATGCTACAACTTCTGTCCTTGCTCCGGCCGGAGTCACCTAGTGCAG", "binding signal": "8620 fluorescence intensity (a.u.)"},
      {"sequence": "TTTAACACATGTTTGACCGTTCGTCTTATTCAAAAACTTTCGGAGTCACCTAGTGCAG", "binding signal": "10900 fluorescence intensity (a.u.)"},
      {"sequence": "TTGACTTTTTAAAATATGTTTGACCGTTCGTCTTATTCAACGGAGTCACCTAGTGCAG", "binding signal": "8040 fluorescence intensity (a.u.)"},
      {"sequence": "CACCTTCTTTTTCTCTCTCTCTCTCTCTCTCTTTCTCATCCGGAGTCACCTAGTGCAG", "binding signal": "10300 fluorescence intensity (a.u.)"},
      {"sequence": "ATTATTGTTGTACAGTTCTTGCCTACAGTTCGGTTTTTCTCGGAGTCACCTAGTGCAG", "binding signal": "19700 fluorescence intensity (a.u.)"},
      {"sequence": "TTAATTATATGCTAATGGCTAACCTTATTTTACGTATCTTCGGAGTCACCTAGTGCAG", "binding signal": "8180 fluorescence intensity (a.u.)"},
      {"sequence": "GACTTTTTTAAACATATTTGACCGTTCGTTTTATTCAAAACGGAGTCACCTAGTGCAG", "binding signal": "8190 fluorescence intensity (a.u.)"},
      {"sequence": "GGGTGGAGGAGGGGACTTCGGGAGGGCGGTGGCGAGGGCGCGGAGTCACCTAGTGCAG", "binding signal": "16400 fluorescence intensity (a.u.)"},
      {"sequence": "CGTGTCGGTGTCTCATCTCTCTCTCTCTTCCCATCCGCCGCGGAGTCACCTAGTGCAG", "binding signal": "8790 fluorescence intensity (a.u.)"},
      {"sequence": "ACCATGTAACGAGTAATCTTTTGACCTGTGCCACGTCATCCGGAGTCACCTAGTGCAG", "binding signal": "9160 fluorescence intensity (a.u.)"},
      {"sequence": "TTATGAGGGTAAGTTTGTATTTGTCATATTTGGGTTGCTACGGAGTCACCTAGTGCAG", "binding signal": "8110 fluorescence intensity (a.u.)"}
    ]}
  ]
}
